# Laboratory results taken from PubChem BioAssay AID1159580 (chemical genetic matrix, 2015).
# Out of some 5,500 compounds screened, about 2,000 (36%) were called active. Roughly 18% stayed inconclusive and do not appear here. Rule as the data show it: active = normalized growth mostly below about 0.91 (no sharp cut-off); inconclusive = no clear call, values can overlap the other calls; inactive = mostly above about 0.92. This is one part of the list.
# Assay: chemical genetic growth profiling, strain panel (AID 1159580);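 also: tested at 20 µM; growth read once vehicle control cultures reached saturation at 30 °C; 1 = growth at the plate median or of vehicle wells; lower values mean less growth of the strain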
# Conditions: S. cerevisiae deletion strains, growth OD
smiles,measurement,setting,value
COC(=O)/C(C)=C\CC12OC(C)(C)C3CC(C=C4C(=O)c5c(O)c6c(c(CCC(C)(C)Cl)c5OC431)OC1(C)CCC(=C(C)C)C6C1)C2=O (stereo unspecified),normalized growth,"locus YBR021W, strain FUR4, stronger effect = lower value",0.981 (inactive)
same,normalized growth,"locus YBR229C, strain ROT2, stronger effect = lower value",1.02 (inactive)
same,normalized growth,"locus YCL029C, strain bik1, stronger effect = lower value",0.997 (inactive)
same,normalized growth,"locus YDL035C, strain GPR1, stronger effect = lower value",1.01 (inactive)
same,normalized growth,"locus YDL074C, strain BRE1, stronger effect = lower value",0.994 (inactive)
same,normalized growth,"locus YDL101C, strain DUN1, stronger effect = lower value",0.999 (inactive)
same,normalized growth,"locus YDL134C, strain PPH21, stronger effect = lower value",0.976 (inactive)
same,normalized growth,"locus YDL185W, strain tfp1, stronger effect = lower value",1.01 (inactive)
same,normalized growth,"locus YDL192W, strain arf1, stronger effect = lower value",0.985 (inactive)
same,normalized growth,"locus YDR101C, strain arx1, stronger effect = lower value",0.992 (inactive)
same,normalized growth,"locus YDR150W, strain NUM1, stronger effect = lower value",1.02 (inactive)
same,normalized growth,"locus YDR162C, strain NBP2, stronger effect = lower value",1.01 (inactive)
same,normalized growth,"locus YDR318W, strain mcm21, stronger effect = lower value",0.985 (inactive)
same,normalized growth,"locus YDR388W, stronger effect = lower value",1.01 (inactive)
same,normalized growth,"locus YDR502C, strain sam2, stronger effect = lower value",0.961 (inactive)
same,normalized growth,"locus YER110C, stronger effect = lower value",1.02 (inactive)
same,normalized growth,"locus YER155C, strain BEM2, stronger effect = lower value",1.01 (inactive)
same,normalized growth,"locus YER167W, strain BCK2, stronger effect = lower value",1.01 (inactive)
same,normalized growth,"locus YGL078C, strain dbp3, stronger effect = lower value",0.994 (inactive)
same,normalized growth,"locus YGL086W, strain mad1, stronger effect = lower value",0.962 (inactive)
same,normalized growth,"locus YGL248W, strain PDE1, stronger effect = lower value",0.98 (inactive)
same,normalized growth,"locus YGR135W, strain pre9, stronger effect = lower value",0.982 (inactive)
same,normalized growth,"locus YGR252W, strain gcn5, stronger effect = lower value",0.919 (inactive)
same,normalized growth,"locus YHR030C, strain SLT2, stronger effect = lower value",1.02 (inactive)
same,normalized growth,"locus YHR079C, strain IRE1 (second series), stronger effect = lower value",1 (inactive)
same,normalized growth,"locus YHR094C, strain hxt1, stronger effect = lower value",1 (inactive)
same,normalized growth,"locus YHR129C, strain ARP1, stronger effect = lower value",1.01 (inactive)
same,normalized growth,"locus YHR200W, strain rpn10, stronger effect = lower value",0.984 (inactive)
same,normalized growth,"locus YIL066C, strain RNR3, stronger effect = lower value",1.01 (inactive)
same,normalized growth,"locus YIL073C, strain SPO22, stronger effect = lower value",0.987 (inactive)
same,normalized growth,"locus YIL125W, strain kgd1, stronger effect = lower value",0.985 (inactive)
same,normalized growth,"locus YIR030C, strain dcg1, stronger effect = lower value",1.01 (inactive)
same,normalized growth,"locus YJL095W, strain BCK1, stronger effect = lower value",0.959 (inactive)
same,normalized growth,"locus YJL134W, strain LCB3, stronger effect = lower value",1.03 (inactive)
same,normalized growth,"locus YJL168C, strain set2, stronger effect = lower value",1.01 (inactive)
same,normalized growth,"locus YJL187C, strain SWE1 (second series), stronger effect = lower value",0.986 (inactive)
same,normalized growth,"locus YJR043C, strain POL32, stronger effect = lower value",1.02 (inactive)
same,normalized growth,"locus YKL009W, strain mrt4, stronger effect = lower value",0.979 (inactive)
same,normalized growth,"locus YKL068W, stronger effect = lower value",0.999 (inactive)
same,normalized growth,"locus YKL085W, strain MDH1 (second series), stronger effect = lower value",0.997 (inactive)
same,normalized growth,"locus YKL085W, strain MDH1, stronger effect = lower value",0.997 (inactive)
same,normalized growth,"locus YKR001C, strain vps1, stronger effect = lower value",0.952 (inactive)
same,normalized growth,"locus YLR039C, strain RIC1, stronger effect = lower value",0.957 (inactive)
same,normalized growth,"locus YLR058C, strain SHM2, stronger effect = lower value",1 (inactive)
same,normalized growth,"locus YLR102C, strain apc9, stronger effect = lower value",1.01 (inactive)
same,normalized growth,"locus YLR262C, strain YPT6, stronger effect = lower value",0.946 (inactive)
same,normalized growth,"locus YLR268W, strain sec22, stronger effect = lower value",0.975 (inactive)
same,normalized growth,"locus YLR330W, strain CHS5, stronger effect = lower value",1.01 (inactive)
same,normalized growth,"locus YLR342W, strain FKS1 (second series), stronger effect = lower value",0.957 (inactive)
same,normalized growth,"locus YLR371W, strain rom2, stronger effect = lower value",1.02 (inactive)
same,normalized growth,"locus YLR418C, strain cdc73, stronger effect = lower value",0.834 (active)
same,normalized growth,"locus YML016C, strain PPZ1, stronger effect = lower value",1.01 (inactive)
same,normalized growth,"locus YML032C, strain rad52, stronger effect = lower value",0.988 (inactive)
same,normalized growth,"locus YML124C, strain tub3, stronger effect = lower value",1.02 (inactive)
same,normalized growth,"locus YMR078C, strain ctf18, stronger effect = lower value",1 (inactive)
same,normalized growth,"locus YMR223W, strain ubp8, stronger effect = lower value",0.985 (inactive)
same,normalized growth,"locus YMR307W, strain GAS1, stronger effect = lower value",0.955 (inactive)
same,normalized growth,"locus YNL067W, strain RPL9B, stronger effect = lower value",1.02 (inactive)
same,normalized growth,"locus YNL128W, strain TEP1, stronger effect = lower value",1.04 (inactive)
same,normalized growth,"locus YNL153C, strain GIM3, stronger effect = lower value",1 (inactive)
same,normalized growth,"locus YNL233W, strain BNI4, stronger effect = lower value",0.993 (inactive)
same,normalized growth,"locus YNL250W, strain rad50, stronger effect = lower value",1.01 (inactive)
same,normalized growth,"locus YNL271C, strain bni1, stronger effect = lower value",1.01 (inactive)
same,normalized growth,"locus YNL298W, strain CLA4, stronger effect = lower value",1.01 (inactive)
same,normalized growth,"locus YNL307C, strain MCK1, stronger effect = lower value",0.981 (inactive)
same,normalized growth,"locus YNL322C, strain KRE1, stronger effect = lower value",1.03 (inactive)
same,normalized growth,"locus YNR052C, strain pop2, stronger effect = lower value",0.989 (inactive)
same,normalized growth,"locus YOL006C, strain TOP1, stronger effect = lower value",1.06 (inactive)
same,normalized growth,"locus YOL012C, strain htz1",0.7 (inactive)
same,normalized growth,"locus YOL147C, strain pex11, stronger effect = lower value",1 (inactive)
same,normalized growth,"locus YOR061W, strain CKA2, stronger effect = lower value",0.999 (inactive)
same,normalized growth,"locus YOR069W, strain VPS5, stronger effect = lower value",1.02 (inactive)
same,normalized growth,"locus YOR136W, strain idh2, stronger effect = lower value",0.987 (inactive)
same,normalized growth,"locus YOR144C, strain elg1, stronger effect = lower value",1 (inactive)
same,normalized growth,"locus YOR184W, strain ser1, stronger effect = lower value",0.977 (inactive)
same,normalized growth,"locus YOR316C, strain cot1, stronger effect = lower value",0.999 (inactive)
same,normalized growth,"locus YPR119W, strain clb2, stronger effect = lower value",1.01 (inactive)
same,normalized growth,"locus YPR141C, strain kar3, stronger effect = lower value",1.02 (inactive)
same,normalized growth,"locus YPR163C, strain tif3, stronger effect = lower value",1 (inactive)
same,normalized growth,"locus YPR167C, strain met16, stronger effect = lower value",0.982 (inactive)
same,normalized growth,"strain wtn01, stronger effect = lower value",0.969 (inactive)
